Laboratory results taken from PubChem BioAssay (EPA / NIEHS).
Where “and” joins values, the source holds several entries; their conditions need not be identical. Identical values can stand only once. Calls of active or inactive are those of the source. The calls were made as follows: active = hit-call score of the fitted dose curve at least 0.9, where 1 is the maximum; inactive = score below 0.9.

system: TTR (gene 7276); assay: CCTE_GLTED_hTTR_0.125uM: CCTE's human Transthyretin (hTTR) Inhibition Assay, with 0.125uM TTR, Great Lakes Toxicology and Ecology Division (GLTED) Lab (AID 2284431)
Experimental: CCTE_GLTED_hTTR is a cell-free, single-readout assay designed to test the chemicals' ability to displace T4 from the human transthyretin (TTR) protein. TTR (at 0.125uM or 0.5uM) is incubated in presence of test chemical for 2 hours during which disrupting chemicals displace ANSA from the TTR protein. Results read fluorescence at 380 excitation and 475 emission.CCTE_GLTED_hTTR_0.125uM is the assay component measured from the CCTE_GLTED_hTTR assay. It is designed to make measurements of fluorescent polarization, using a form of binding reporter, as detected with Fluorescence signals by Fluorescence technology.Data from the assay component CCTE_GLTED_hTTR_0.125uM was analyzed at the assay endpoint CCTE_GLTED_hTTR_0.125uM in the positive analysis fitting direction relative to DMSO as the negative control and baseline of activity. Using a type of binding reporter, loss-of-signal activity can be used to understand a chemical's ability to displace T4 from transthyretin. To generalize the intended target to other relatable targets, this assay endpoint is annotated to the 'transporter' intended target family, where the subfamily is 'hormone carrier protein'.
Human transthyretin (TTR) assay, developed at Great Lakes Toxicology and Ecology Division (GLTED) within the EPA's Center for Computational Toxicology and Exposure (CCTE), is designed to test the chemicals' ability to displace T4 from the TTR protein. TTR (0.125uM) is incubated in presence of test chemical for 2 hours during which disrupting chemicals displace ANSA from the TTR protein. Results read fluorescence at 380 excitation and 475 emission.

| SMILES | AC50 |
| --- | --- |
| O=C(NS(=O)(=O)/C=C/c1cccs1)c1ccc(F)cc1Br | 7.75 µM (active) |
| Cc1cc(Cc2ccc(N)c(C)c2)ccc1N | 9.71 µM (active) |
| O=C(O)c1[nH]n(-c2ccc(S(=O)(=O)O)cc2)c(=O)c1N=Nc1ccc(S(=O)(=O)O)cc1 | 17.8 µM (active) |
| S=c1[nH]c2ccccc2s1 | 4.06 µM (active) |
| CCCCc1nc2cccnc2n1Cc1ccc(-c2ccccc2-c2nnn[nH]2)cc1 | 7.22 µM (active) |
| CCCCCCCCCCCCCCOS(=O)(=O)O | 1.9 µM (active) |
| CC(=O)CC(c1ccccc1)c1c(O)c2ccccc2oc1=O (configuration not stated) | 7.34 µM (active) and 4.39 µM (active) |
| O=C1c2c(O)cccc2Cc2cccc(O)c21 | 22 µM (active) |
| O=Cc1ccccc1C=O | 0.121 µM (active) |
| Cc1c(C)c2c(c(C)c1O)CCC(C)(COc1ccc(CC3SC(=O)NC3=O)cc1)O2 (configuration not stated) | 2.31 µM (active) |
| O=C1OC(c2ccc(O)cc2)(c2ccc(O)cc2)c2ccccc21 | 0.056 µM (active) |
| CCC(C)N(C)C(=O)c1cc2ccccc2c(-c2ccccc2Cl)n1 (configuration not stated) | 27.1 µM (active) |
